We go through eight molecules from the supplement of paper PMC9262897, “Low-cost anti-mycobacterial drug discovery using engineered E. coli” (Nature Communications, 2022).

The assay relates to E. coli TESEC Mtb Alr. As to the kind of experiment: growth (OD600 after 10 h); higher = more growth (less inhibition). Conditions: compound 0.1 mM. As for the experimental part:
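TESEC Mtb Alr E. coli, or the Alr+ wild-type control, in 384-well plates with Prestwick library compounds at 0.1 mM and 1% DMSO, across arabinose induction levels of 1E3 to 1E7 nM. Growth is read as OD600 after 10 h at 37 °C in triplicate biological replicates.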

Setting [1] is: arabinose 1000 nM, raw OD600 reference: median of DMSO wells 0.294, cell-free background 0.041.
[2] abbreviates: arabinose 10000 nM, raw OD600 reference: median of DMSO wells 0.264, cell-free background 0.041.
The mark [3] stands for this setting: arabinose 100000 nM, raw OD600 reference: median of DMSO wells 0.201, cell-free background 0.041.
The mark [4] stands for this setting: arabinose 1000000 nM, raw OD600 reference: median of DMSO wells 0.193, cell-free background 0.041.
Setting [5] is: arabinose 10000000 nM, raw OD600 reference: median of DMSO wells 0.146, cell-free background 0.041.

Counter-ions that a name gives are not always drawn. ± gives the standard deviation of the averaged measurements.

Regarding `CC(C)(C)C(=O)OCOC(=O)[C@@H]1N2C(=O)[C@@H](NC(=O)[C@H](N)c3ccccc3)[C@H]2SC1(C)C` [Pivampicillin], the growth under setting [1] is 0.351 ± 0.0076; the growth under setting [2] is 0.285 ± 0.011; the growth under setting [3] stood at 0.298 ± 0.011; the growth under setting [4] stood at 0.207 ± 0.02; the growth under setting [5] turned out to be 0.203 ± 0.0048.

In the case of `CNCCC=C1c2ccccc2CCc2ccccc21` [Nortriptyline hydrochloride], the growth by setting is: under setting [1], 0.181 ± 0.0093; under setting [2], 0.205 ± 0.011; under setting [3], 0.155 ± 0.01; under setting [4], 0.0683 ± 0.00076; under setting [5], 0.0845 ± 0.0019.

In turn, `C[C@H]1NC(=O)NC1=O` [Methylhydantoin-5-(D)] displayed a growth under setting [1] of 0.323 ± 0.014; a growth under setting [2] of 0.268 ± 0.005; a growth under setting [3] of 0.2 ± 0.019; a growth under setting [4] of 0.186 ± 0.0032; a growth under setting [5] of 0.156 ± 0.0032.

For the molecule `CCCCOc1ccc(C(=O)CCN2CCCCC2)cc1` [Dyclonine hydrochloride], the growth runs as follows: under setting [1], 0.278 ± 0.0053; under setting [2], 0.252 ± 0.0069; under setting [3], 0.183 ± 0.0081; under setting [4], 0.143 ± 0.0049; under setting [5], 0.144 ± 0.0069.

For the molecule `CCn1cc(C(=O)O)c(=O)c2cc(F)c(N3CCNCC3)cc21` [Norfloxacin], the growth runs as follows: under setting [1], 0.0427 ± 0.00078; under setting [2], 0.0398 ± 0.00098; under setting [3], 0.0437 ± 0.00036; under setting [4], 0.0398 ± 0.0006; under setting [5], 0.0437 ± 0.00035.

Consider `CC1(C)S[C@@H]2[C@H](NC(=O)[C@H](NC(=O)N3CCNC3=O)c3ccccc3)C(=O)N2[C@H]1C(=O)O` [Azlocillin sodium salt], for which the growth was determined as 0.312 ± 0.008 under setting [1]; 0.276 ± 0.0051 under setting [2]; 0.177 ± 0.0081 under setting [3]; 0.195 ± 0.013 under setting [4]; 0.152 ± 0.015 under setting [5].

Consider `CCCN(CCC)C(=O)C(CCC(=O)O)NC(=O)c1ccccc1` (stereo not given) [Proglumide], for which the growth is, setting by setting: under setting [1], 0.282 ± 0.036; under setting [2], 0.29 ± 0.017; under setting [3], 0.22 ± 0.025; under setting [4], 0.188 ± 0.0035; under setting [5], 0.17 ± 0.0066.

In the case of `C=C[C@H]1CN2CC[C@H]1C[C@@H]2[C@@H](O)c1ccnc2ccc(OC)cc12` [Quinidine hydrochloride monohydrate], the growth turned out to be 0.28 ± 0.019 under setting [1]; 0.265 ± 0.01 under setting [2]; 0.181 ± 0.0089 under setting [3]; 0.138 ± 0.0072 under setting [4]; 0.144 ± 0.0058 under setting [5].
